Experimental data taken from PubChem BioAssay (Tox21).
Records with an inconclusive call do not appear. Activity calls are given as the source filed them. Unless noted, the call rests on the fitted dose curve; in most records, active means well fitted curve in the direction sought with a large enough effect in the repeat runs; inconclusive means weak or mixed curves; inactive means no such curve, though single readings can be large; an effect the other way counts as inactive or inconclusive.

Experiments:
[1] = qHTS assay to identify small molecule antagonists of the vitamin D receptor (VDR) signaling pathway - cell viability counter screen (AID 743225); further: nearly all actives have a fitted effect of over 50% in size
Procedure, shortened: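 Read-out: CellTiter-Glo luminescence measured 30 min after reagent addition at room temperature. Cells were VDR-bla HEK 293T exposed 16 h at 37C, 5% CO2, to compound with 3 nM final calcitriol agonist.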

[2] = qHTS assay to identify small molecule agonists of the NFkB signaling pathway (AID 1159509; active means well fitted curve in the direction sought with a large enough effect in the signal ratio in the repeat runs, not every such curve was filed as active; the % refers to the signal ratio; further: series mostly up to about 61 µM)
Procedure, shortened: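 Agonist activity was read as beta-lactamase-driven FRET change (460 and 530 nm emission, 405 nm excitation) following 1.5 hr substrate loading at room temperature. Beforehand, ME-180 NFkB-bla reporter cells were treated with compounds for 5 hr at 37 C.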

[3] = qHTS assay to identify small molecule agonists of the NFkB signaling pathway - cell viability counter screen (AID 1159515; calls by dose curve; further: series mostly up to about 61 µM; nearly all actives have a fitted effect of over 55% in size)
Procedure, shortened: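 Cells are seeded (2,000 NFkB-bla ME-180 per well), rested overnight, and dosed with DMSO-dissolved compounds for 5 hr at 37 C. Viability is then read by CellTiter-Glo luminescence after 30 min at room temperature.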

[4] = qHTS assay to identify small molecule agonists of the endoplasmic reticulum stress response signaling pathway (AID 1159516; active means well fitted activation curve with a large enough effect in the signal ratio in the repeat runs, not every such curve was filed as active; the % refers to the signal ratio)
Procedure, shortened: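 Cells are seeded at 1,500 per well and incubated overnight. Compounds in DMSO are added for 5 hr at 37 C, then beta-lactamase FRET substrate for 2 hr at room temperature, and fluorescence at 460 and 530 nm is measured.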

[5] = qHTS assay to identify small molecule antagonists of the retinoid-related orphan receptor gamma (ROR-gamma) signaling pathway - cell viability counter screen (AID 1159520); further: nearly all actives have a fitted effect of over 50% in size
Procedure, shortened: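 Tet-on ROR gamma CHO cells were given compounds for 2 hr, then doxycycline hyclate at 1 uM final, and incubated 16 hr at 37 C. Viability was measured as ATP content by CellTiter-Glo luminescence.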

[6] = molecular target: Nuclear receptor ROR-gamma (Homo sapiens) (UniProt P51449); experiment: qHTS assay to identify small molecule antagonists of the retinoid-related orphan receptor gamma (ROR-gamma) signaling pathway (AID 1159521;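 further: CHO cells with doxycycline inducible ROR-gamma driving an RORE luciferase reporter; top concentration of the series differs between compounds; nearly all actives have a fitted effect of over 50% in size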)
Procedure, shortened: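 CHO Tet-on RORγ, RORE-luc reporter. Cpd 2 h pre-incubation, then dox hyclate 1 uM final, 16 h, 37 C/5% CO2. ONE-Glo luminescence; decrease = antagonist.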

[7] = qHTS assay to identify small molecule agonists of the AP-1 signaling pathway - cell viability counter screen (AID 1159525; calls by dose curve; further: nearly all actives have a fitted effect of over 55% in size)
Procedure, shortened: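 Same-well cytotoxicity counter screen of the Tox21 10K library in ME-180 cells. The readout is ATP-dependent luminescence after 5 h compound treatment. Data are normalised to DMSO and tetra n-octyl ammonium bromide controls.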

[8] = qHTS assay to identify small molecule agonists of the AP-1 signaling pathway (AID 1159526; calls by dose curve)
[9] = molecular target: Retinoic acid receptor RXR-alpha (Homo sapiens) (UniProt P19793); experiment: qHTS assay to identify small molecule agonists of the RXR signaling pathway (AID 1159527; calls by dose curve; further: nearly all actives have a fitted effect of over 35% in size)
Procedure, shortened: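 Read-out: beta-lactamase FRET ratio (405 nm excitation, 460 and 530 nm emission) after 2 hr substrate loading at room temperature. Cells were RXR-alpha-UAS-bla HEK 293T treated with compounds for 16 hr in 2% charcoal-stripped FBS medium.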

[10] = qHTS assay to identify small molecule agonists of the RXR signaling pathway - cell viability counter screen (AID 1159529); further: series mostly up to about 77 µM; nearly all actives have a fitted effect of over 50% in size
Procedure, shortened: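 HEK 293T RXRa-bla cells, 2% CS-FBS; 5 h settle; cpd 16 h 37 C, 5% CO2; CellTiter-Glo 30 min RT, luminescence. Tetraoctyl ammonium bromide as positive control.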

[11] = qHTS assay to identify small molecule antagonists of the retinoid acid receptor (RAR) signaling pathway - cell viability counter screen (AID 1159551); further: nearly all actives have a fitted effect of over 35% in size
Procedure, shortened: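 Cells (C3RL4) are plated, incubated overnight, dosed with compound in DMSO, then given retinol at 1 uM final. After 6 h at 37 C, CellTiter-Glo is added and luminescence read following 30 min at room temperature.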

[12] = qHTS assay to identify small molecule agonists of the retinoic acid receptor (RAR) signaling pathway (AID 1159553)
Procedure, shortened: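 Seed C3RL4 reporter cells at 1,000 per well and incubate overnight at 37 C. Add compounds in DMSO, incubate 6 hr. Add luciferase reagent, wait 30 min at room temperature, read luminescence.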

[13] = qHTS assay to identify small molecule antagonists of the retinoic acid receptor (RAR) signaling pathway (AID 1159552; further: nearly all actives have a fitted effect of over 50% in size)
Procedure, shortened: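 Cells of the C3RL4 line were seeded, incubated overnight, then dosed with compounds in DMSO followed immediately by retinol (1 uM final). Six hours later luciferase detection reagent went in; signal was measured after 30 min at RT.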

Measured: Potency

Retinoic acid receptor RXR-alpha (Homo sapiens), sequence (P19793 whole entry, looked up): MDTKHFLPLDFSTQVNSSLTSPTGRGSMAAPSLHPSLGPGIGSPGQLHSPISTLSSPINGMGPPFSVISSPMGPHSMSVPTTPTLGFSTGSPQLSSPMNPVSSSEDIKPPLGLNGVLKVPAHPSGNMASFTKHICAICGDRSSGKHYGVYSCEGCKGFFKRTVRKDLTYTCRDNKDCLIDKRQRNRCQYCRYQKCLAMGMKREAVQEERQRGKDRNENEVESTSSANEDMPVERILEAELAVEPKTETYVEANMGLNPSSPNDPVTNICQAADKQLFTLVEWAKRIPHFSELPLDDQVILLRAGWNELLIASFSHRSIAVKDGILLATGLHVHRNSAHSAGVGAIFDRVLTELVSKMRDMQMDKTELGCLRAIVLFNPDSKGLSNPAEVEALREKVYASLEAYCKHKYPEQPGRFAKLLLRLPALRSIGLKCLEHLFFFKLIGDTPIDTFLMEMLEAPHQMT

Cc1cn([C@H]2C[C@H](F)[C@@H](CO)O2)c(=O)[nH]c1=O
not listed: [13]
inactive: all other assays above

CC1CCCO1 (centres undefined)
not listed: [12] | [13]
inactive: all other assays above

O=C1OC[C@H](Cc2cccc(O)c2)[C@H]1Cc1cccc(O)c1
not listed: [1] | [10]
inactive: all other assays above

[Cl][Nd]([Cl])[Cl]
not listed: [13]
inactive: all other assays above

CC(C)(C(=O)c1cccnc1)c1cccnc1
inactive: all assays above
